Each structure is given as a SMILES string. The whole screen tested about 65,000 compounds, of which about 2,100 (3.2%) showed an effect of 50% or more. The median lay at about -52%. This excerpt belongs to a sample that is enriched for strong results.

In this assay the test system is Plasmodium falciparum. Kind of assay: Screen against P. falciparum Asexual Blood Stage (ABS), at 5uM. In kind it is functional, Dd2. The following applies: tested at 5 uM.
Take `CC(C)(C)CC(=O)N1CCC(c2nn(CCN)c3nccnc23)C1` (stereo unspecified): the INHIBITION was -94.3%.
The figure for `O=S1(=O)CCC(NCCn2cncc2-c2ccc3c(c2)CCCO3)C1` (stereo unspecified) is -91.4%; for `OC[C@@H]1CCCN1c1nccc(-c2c[nH]nc2-c2ccncc2)n1` it is 68.3%; for `CCc1nc2n(n1)CC(NCc1nnc(C(C)C)o1)CC2` (stereo unspecified) it is -107%.
The figure for `COc1ccc(CNCC2CNc3cc(C)nn3C2)cn1` (stereo unspecified) is -171%; for `Cc1ccc(C(=O)N2CCC3(CCN3Cc3ccc(F)cc3)C2)cn1` (stereo unspecified) it is -74.2%; for `Cc1noc(C)c1CN1CCN(c2ccnc(-c3ccccc3)n2)CC1` it is -33.7%.
In the case of `CCCn1ccnc1-c1nccn1CCn1cnnc1` it was -36%.
Consider `COCc1nn(CC2CC2)c2c1CN(Cc1cccs1)CC2`, for which the INHIBITION was found to be 50%.
The figure for `CCN(C(=O)CCOC)C(c1ccc(Cl)cc1)c1ccccn1` (stereo unspecified) is -56.9%; for `CN(C)CC1(O)CCN(S(=O)(=O)c2ccc(F)c(F)c2)C1` (stereo unspecified) it is 20.7%.
The figure for `COc1ccccc1OC1CN(C(=O)c2ccccc2C(C)=O)C1` is -184%; for `C=Cc1ccc(CN2C(=O)C3(CCNCC3)Nc3ccccc32)cc1` it is 87.7%; for `CCNC(=O)[C@@H]1C[C@H](N)CN1Cc1ccc(-c2ccccc2C#N)o1` it is -5.25%.
The figure for `O=C(c1ccsc1)N1C[C@@H]2CCN(c3cccnc3)C[C@@H]2C1` is -7.89%; for `Cc1nn(C)c(C)c1-c1ccnc(N(C)Cc2noc(C(C)C)n2)n1` it is -25.3%; for `CC(=O)N1CCN(CCNS(=O)(=O)c2cccc(F)c2)CC1` it is -72.6%.
`Cc1nc(CN2CCc3ncnc(-c4cccnc4)c3CC2)cs1`: the INHIBITION is reported as -30.7%.
As for `Cc1csc2ncnc(N3CCC(Cn4cc(C(C)(C)N)nn4)CC3)c12`, the INHIBITION was 35%.
Turning to `Cc1cccc(C(=O)N2C[C@@H]3OCCN(CCN4CCCC4)[C@@H]3C2)n1`, the INHIBITION is -112%.
The figure for `Clc1ccc(CN2CCCC(Cn3cncn3)C2)c2ncccc12` (stereo unspecified) is 64.6%.
In the case of `Cc1ccc(C(=O)NC(CN2CCCC2=O)c2ccccc2)cn1` (stereo unspecified) it was -81.3%; in that of `CCn1c(CN(C)Cc2cnc(C)s2)nc2c(F)cccc21`, -30.4%.
The figure for `CC(CNC(=O)c1cccnc1)Oc1ccc(F)cc1` (stereo unspecified) is -61.4%; for `Cc1ccc(CN2CC3(CCN(C(=O)c4cscn4)C3)C2)o1` it is -13.6%.
Turning to `Cc1nccc(C(=O)NC(CN2CCCC2=O)c2ccccc2)n1` (stereo unspecified), the INHIBITION is given as -66.1%.
The figure for `CCN(CC)CCNc1ncc(-c2cc(C)no2)c(-c2ccoc2C)n1` is 61.9%; for `COc1c(CNCc2ccccc2Cn2cccn2)c(C)nn1C` it is 57.4%.
The figure for `COc1ccc(-n2ccc(C(=O)NCCN3CCC(C)CC3)n2)cc1` is -1.58%; for `O=c1c(NCc2ccncc2)c(NCC(O)CN2CCOCC2)c1=O` (stereo unspecified) it is -27%.
In the case of `N[C@@H](C(=O)N1CCN(c2ccccc2Cl)C(=O)C1)c1ccccc1` it was -17.6%; in that of `CN(C)CC(=O)N1CCC2(CC(=O)N(c3cccc(C#N)c3)C2)C1` (stereo unspecified), -30%.
In the case of `CC(OCC1CC1)C(=O)Nc1cccc(C(=O)Nc2ccncc2)c1` (stereo unspecified), the INHIBITION turned out to be -140%.
For `COc1ccc(CNCC2CCN(CCO)CC2)cc1F`, the INHIBITION was 58.2%.
With `CNc1nc(N2CCN(CC=C(C)C)C(CCO)C2)nc2c1CCC2` (stereo unspecified), the INHIBITION is given as -7.97%.
In the case of `CCCN(CCC)c1ncc(S(=O)(=O)c2ccc(C)cc2)c(N)n1` it was 14.8%.
Turning to `CCCn1ncc(CN2C[C@@H]3CCCN3C[C@@H]2Cc2ccccc2)c1C`, the INHIBITION came out at 63.8%.
In the case of `CC(C)CC1CC(=O)Nc2c1cnn2Cc1ccco1` (stereo unspecified) it was -129%.
In the case of `CCn1cc2c(n1)CN(Cc1nccs1)CC2COCC1CC1` (stereo unspecified) it was -9.1%; in that of `CCc1nnc2n1CCN(Cc1ccc3c(c1)OCCO3)C2`, -83%; in that of `CC(Nc1ncnc2c1CCNCC2)c1nc2c(s1)CCCC2` (stereo unspecified), 9.93%.
With `CC(=O)N1CCN(c2nc(C(F)(F)F)nc3sc(C)c(C)c23)CC1`, the INHIBITION was -30.4%.
In the case of `Cn1cc(N2C[C@@H]3CN(CC4CCOCC4)C[C@@H]3C2=O)cn1` it was -67.1%; in that of `CC1(C(=O)NCc2cccnc2Oc2ccc(F)cc2F)CCCNC1` (stereo unspecified), 21.1%; in that of `O=C(Nc1nccs1)NC1CCN(Cc2ccccn2)CC1`, 63.7%.
In the case of `O=C(COCCOc1ccccc1)Nc1ccnn1CC1CCOC1` (stereo unspecified) it was -132%; in that of `Cc1cc(C)n(CC(C)NC(=O)C2(c3ccc(F)cc3)CC2)n1` (stereo unspecified), -44.3%.
In the case of `Cn1cc(C2CCCN2CCCn2c(=O)oc3ccccc32)cn1` (stereo unspecified) it was 8.65%.
`c1cc(CNCC2OCCc3cn(CC4CC4)nc32)cs1` (stereo unspecified): the INHIBITION is recorded as 47%.
The figure for `C[C@@H]1CN(CCC(=O)N(C)Cc2ccccc2)C[C@@]1(O)C1CCC1` is 20.7%.
Regarding `O=C(NCCN1CCCCC1)c1scnc1Cl`, the INHIBITION is on record as -130%.
In the case of `Cc1nn(-c2ccccc2)c(C)c1-c1ccnc(N2CCCNCC2)n1` it was 66.9%.
`CCN1CCN(C)C(=O)C12CCN(Cc1cccc(C)c1)CC2`: the INHIBITION is given as 41.8%.
In the case of `CCOc1ccc(Cl)cc1CNCCCn1ccnc1` it was 52.8%.
On to `O=C1CCC2(CCC(NCc3ccsc3)CC2)N1Cc1ccccc1` (stereo unspecified), for which the INHIBITION is on record as 65.3%.
The figure for `CN(C)C(=O)CN1C(=O)CCC12CCN(Cc1cccs1)CC2` is -98%.

Source of the values: ChEMBL document CHEMBL4513216, “Probing the Open Global Health Chemical Diversity Library for Multistage-Active Starting Points for Next-Generation Antimalarials” (ACS Infect Dis, 2020).
